# Data from the supplement of paper PMC10338343.
# ± gives the standard deviation.
# Test system: MILI (PIWIL2) piRISC loaded with piRNA #1 (26 nt);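 further: 1 nM active piRISC with 0.1 nM target library at 33 °C single turnover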
# Assay: pre-steady-state target cleavage rate (min^-1); guide: piRNA #1 5'p-UGAGGUAGUAGGUUGUAUAGUAUCCA; higher = faster piRNA-guided slicing of the target
# Conditions: auxiliary factor: 500 nM mouse GTSF1
# Outline: (§1)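 At 33 °C in HEPES–potassium acetate buffer, a transcribed, DNA-blocked target RNA library […] was exposed for 0–8 or 0–960 min to 1 nM active affinity-purified piRISC carrying a single synthetic guide, with or without 500 nM GTSF1 partner protein. Uncleaved targets were sequenced and normalised to depth and to weakly complementary targets. With three trials pooled and k3 capped at 0.0001 min^-1, a burst-and-steady-state fit produced the pre-steady-state cleavage rate.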
row,Sequence,pre-steady-state target cleavage rate
1,GGAGACGAUACUAUACAACCUACUACGUGA,0.0822 ± 0.021
2,GGAGUGCAUACUAUACAACCUACUACCUCA,0.18 ± 0.0089
3,GGAGAGGAUACUAUAGAACCUACUACGUCA,0.0326 ± 0.0058
4,GGAGACCUUACUAUACAACCUCCUACCUCA,0.0597 ± 0.01
5,GGAGACGAAACUAUACAUCCUACUACCUCA,0.255 ± 0.026
6,GGAGUGGAUACUAUACAACUACUACCUCA,0.0608 ± 0.0047
7,GGAGACCAUACUAUACAACGUACUACCUGA,0.011 ± 0.0036
8,GGAGACCUAUCUUUACAACCUACUACCUCA,0.063 ± 0.0089
9,GGAGUGGAUACUAUACAACGUACUAGCUCA,0.0104 ± 0.0027
10,GGAGACGAUACUAUAGAUCCUACUACCUCA,0.224 ± 0.013
11,GGAGAGGAUACUAUAGAACCUACUAGCUCA,0.00752 ± 0.0035
12,GGAGAGGAUACUUUACAACGUACUACCUCA,0.018 ± 0.0029
13,GGAGACCUUAUCUAUACAACCUACUACCUCA,0.115 ± 0.014
14,GGAGAGGAUACUAAACAACCUACUACCUGA,0.0485 ± 0.011
15,GGAGUGGAUACUAUACAUCCUACAACCUCA,0.165 ± 0.014
16,GGAGACGAUAUCUAUACAACCUACUACCUCA,0.0966 ± 0.013
17,GGAGUGGAUACUUUACAACGUACUACCUCA,0.0295 ± 0.0029
18,GGAGACGAUACUAUACAACGUACUACGUCA,0.00557 ± 0.0029
19,GGAGUGGAUACAUUACAACCUACUACCUCA,0.152 ± 0.012
20,GGAGUGGAUUACUAUACAACCUACUACCUCA,0.154 ± 0.0078

row,Sequence,pre-steady-state target cleavage rate
1,GGAGUGGAUACUAUUACAACCUACUACCUCA,0.155 ± 0.0095
2,GGAGAGGAUACUUAUACAACCUACUACCUCA,0.127 ± 0.012
3,GGAGACCUAACUUUACAACCUAGUACCUCA,0.0141 ± 0.0091
4,GGAGACCUUACUAUACAACGUACUACGUCA,0.00879 ± 0.0038
5,GGAGACCAUACUAUACAACAUACUACCUCA,0.0769 ± 0.0092
6,GGAGACCUUAGUAUACAACCUACUACCUGA,0.0569 ± 0.0097
7,GGAGACCAUACUAUACAACCUACUAUCUCA,0.136 ± 0.013
8,GGAGACCUUACUAUACAACCUACGACCUCA,0.113 ± 0.012
9,GGAGACCAUACUAUACAAGCUACUUCCUCA,0.193 ± 0.016
10,GGAGAGGUAUACUAUACAACCUACUACCUCA,0.111 ± 0.0086
11,GGAGAGGAUACUACUACAACCUACUACCUCA,0.15 ± 0.016
12,GGAGACCAUACUAUAGCAACCUACUACCUCA,0.191 ± 0.016
13,GGAGACGAUACAUUACAACCUACUACCUCA,0.173 ± 0.015
14,GGAGACGUUUCUAUACAACCUACUACCUCA,0.105 ± 0.013
15,GGAGACCUAACUCUACAACCUACUACCUCA,0.114 ± 0.031
16,GGAGUGGAUACUAUACAACCUACUACACUCA,0.128 ± 0.018
17,GGAGUCCUUACUAUACAACCUACUACCUCA,0.174 ± 0.011
18,GGAGACGAUACUAUACAACCUACACCUCA,0.00588 ± 0.0025
19,GGAGACGUUACAAUACAACCUACUACCUCA,0.163 ± 0.015
20,GGAGUGGAAAGUAUACAACCUACUACCUCA,0.118 ± 0.0086

# Test system: EfPiwi piRISC loaded with piRNA #1 (26 nt)
# Assay: pre-steady-state target cleavage rate (min^-1); auxiliary factor: 500 nM Ephydatia muelleri Gtsf1; guide: piRNA #1 5'p-UGAGGUAGUAGGUUGUAUAGUAUCCA; MIWI and MILI are mouse PIWI proteins and EfPiwi is from a freshwater sponge; tags in brackets are library labels; higher = faster piRNA-guided slicing of the target
# Conditions: not given
# Outline: as §1
row,Sequence,pre-steady-state target cleavage rate
1,GGAGACGAUACUAUACAACCUACUACGUGA,0.00515 ± 0.0026
2,GGAGUGCAUACUAUACAACCUACUACCUCA,0.0787 ± 0.029
3,GGAGAGGAUACUAUAGAACCUACUACGUCA,0.00228 ± 0.0021
4,GGAGACCUUACUAUACAACCUCCUACCUCA,0.00545 ± 0.003
5,GGAGACGAAACUAUACAUCCUACUACCUCA,0.00655 ± 0.0027
6,GGAGUGGAUACUAUACAACUACUACCUCA,0.00835 ± 0.0039
7,GGAGACCAUACUAUACAACGUACUACCUGA,0.00457 ± 0.0027
8,GGAGACCUAUCUUUACAACCUACUACCUCA,0.0058 ± 0.0037
9,GGAGUGGAUACUAUACAACGUACUAGCUCA,0.00412 ± 0.0023
10,GGAGACGAUACUAUAGAUCCUACUACCUCA,0.00498 ± 0.0016
11,GGAGAGGAUACUAUAGAACCUACUAGCUCA,0.00254 ± 0.0018
12,GGAGAGGAUACUUUACAACGUACUACCUCA,0.00409 ± 0.0016
13,GGAGACCUUAUCUAUACAACCUACUACCUCA,0.0368 ± 0.017
14,GGAGAGGAUACUAAACAACCUACUACCUGA,0.00273 ± 0.0018
15,GGAGUGGAUACUAUACAUCCUACAACCUCA,0.00378 ± 0.0019
16,GGAGACGAUAUCUAUACAACCUACUACCUCA,0.00603 ± 0.0041
17,GGAGUGGAUACUUUACAACGUACUACCUCA,0.00254 ± 0.0014
18,GGAGACGAUACUAUACAACGUACUACGUCA,0.00379 ± 0.0014
19,GGAGUGGAUACAUUACAACCUACUACCUCA,0.00715 ± 0.0034
20,GGAGUGGAUUACUAUACAACCUACUACCUCA,0.00938 ± 0.0037

row,Sequence,pre-steady-state target cleavage rate
1,GGAGUGGAUACUAUUACAACCUACUACCUCA,0.131 ± 0.047
2,GGAGAGGAUACUUAUACAACCUACUACCUCA,0.112 ± 0.045
3,GGAGACCUAACUUUACAACCUAGUACCUCA,0.00417 ± 0.0038
4,GGAGACCUUACUAUACAACGUACUACGUCA,0.00267 ± 0.0018
5,GGAGACCAUACUAUACAACAUACUACCUCA,0.00326 ± 0.0021
6,GGAGACCUUAGUAUACAACCUACUACCUGA,0.00359 ± 0.0036
7,GGAGACCAUACUAUACAACCUACUAUCUCA,0.00899 ± 0.0033
8,GGAGACCUUACUAUACAACCUACGACCUCA,0.00282 ± 0.0024
9,GGAGACCAUACUAUACAAGCUACUUCCUCA,0.00551 ± 0.0027
10,GGAGAGGUAUACUAUACAACCUACUACCUCA,0.0588 ± 0.023
11,GGAGAGGAUACUACUACAACCUACUACCUCA,0.00619 ± 0.0042
12,GGAGACCAUACUAUAGCAACCUACUACCUCA,0.00736 ± 0.0044
13,GGAGACGAUACAUUACAACCUACUACCUCA,0.00848 ± 0.0035
14,GGAGACGUUUCUAUACAACCUACUACCUCA,0.0117 ± 0.0062
15,GGAGACCUAACUCUACAACCUACUACCUCA,0.0071 ± 0.0032
16,GGAGUGGAUACUAUACAACCUACUACACUCA,0.00464 ± 0.0021
17,GGAGUCCUUACUAUACAACCUACUACCUCA,0.0555 ± 0.021
18,GGAGACGAUACUAUACAACCUACACCUCA,0.00474 ± 0.0027
19,GGAGACGUUACAAUACAACCUACUACCUCA,0.0105 ± 0.0045
20,GGAGUGGAAAGUAUACAACCUACUACCUCA,0.00841 ± 0.0043
